Screens from PubChem.
The list is not random: actives were taken first. Their share in the collection is about 6%.
DRD3 antagonist: qHTS of D3 Dopamine Receptor Antagonist: qHTS; max response, negative = inhibition, %; AID 652054, 2013; D3R cells, DiscoveRx beta-arrestin luminescence, antagonist mode; stronger effect = lower value; 360,000 tested, 2.5% active; D(3) dopamine receptor (Homo sapiens), P35462; in the data active = max response below about -50%; inconclusive = no clear call, values can overlap the other calls
Target sequence (P35462 whole entry, looked up): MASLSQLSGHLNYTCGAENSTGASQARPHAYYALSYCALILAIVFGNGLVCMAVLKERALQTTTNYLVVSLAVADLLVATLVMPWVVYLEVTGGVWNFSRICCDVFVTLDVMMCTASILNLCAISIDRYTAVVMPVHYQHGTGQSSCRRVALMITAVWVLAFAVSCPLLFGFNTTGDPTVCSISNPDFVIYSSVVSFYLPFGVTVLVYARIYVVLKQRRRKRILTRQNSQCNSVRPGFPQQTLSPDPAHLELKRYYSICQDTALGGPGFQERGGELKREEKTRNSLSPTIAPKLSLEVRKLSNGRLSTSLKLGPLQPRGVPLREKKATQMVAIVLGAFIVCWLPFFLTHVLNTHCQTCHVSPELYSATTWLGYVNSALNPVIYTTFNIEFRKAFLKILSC
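Cells expressing the human receptor were seeded at 1500 cells/well, incubated overnight at 37 degrees C in 5% CO2, then exposed to library compounds with dopamine controls for 90 minutes at 37 degrees C before luminescent detection.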
D1 ag: Allosteric Agonists of the Human D1 Dopamine Receptor: qHTS | D(1A) dopamine receptor (Homo sapiens), P21728 | HEK293 T-REx D1 cells, calcium flux, agonist mode | activation, % at 2 µM | 360,000 tested, 1% active | AID 504660, 2011; in the data active = activation above about 30%
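Agonism was scored from calcium flux recorded over 180 s (1 read/s) after pintool compound addition, following a 10-cycle baseline. Cells were inducible force-coupled HEK293 TREx D1, plated overnight at 30 C and loaded with no-wash calcium dye.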
D1 potentiator: Potentiators of Human D1 Dopamine Receptor: qHTS | D(1A) dopamine receptor (Homo sapiens), P21728 | HEK293 TREx D1 cells, calcium flux, dopamine EC20 potentiation | potentiation, % at 10 µM | 360,000 tested, 0.036% active | AID 504651, 2011; in the data active = potentiation above about 30%
D3 ag: qHTS of D3 Dopamine Receptor Agonist: qHTS; D(3) dopamine receptor (Homo sapiens), P35462; D3R DiscoveRx beta-arrestin cells, luminescence, 90 min; max activation, %; 410,000 tested, 0.58% active; AID 652048, 2013; in the data active = max activation above about 30%
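Agonist-mode cell screen: cells plated at 1500/well and incubated overnight at 37 °C, then exposed to library compounds for 90 min at 37 °C. Detection reagent was added for 30–60 min at room temperature, and luminescence was read.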
D1 antagonist: Antagonist of Human D 1 Dopamine Receptor: qHTS; D(1A) dopamine receptor (Homo sapiens), P21728; HEK293 TREx D1 cells, calcium flux, dopamine EC80; stronger effect = lower value; activity change, negative = inhibition, % at 10 µM; 360,000 tested, 3.2% active; AID 504652, 2011; in the data active = activity change below about -30%
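Using tetracycline-induced force-coupled D1 Hek293 cells and a calcium dye, signals were followed for 180 s after compound, then for 180 s after EC80 dopamine, to detect inhibitors.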
Each line names hits and unclear results; the compound was inactive in the other large screens; ! = not active in a repeat.

CCOc1cc(C(=O)N2CCN(C/C=C/c3ccccc3)CC2)cc(OCC)c1OCC	none
CC(=O)Nc1ccc(NC2=Nc3ccccc3N3C2=Nc2c(c(C)nn2-c2ccccc2)C3c2ccccc2)cc1 (centres undefined)	D3 ag 34.1
O=C(NCCN1CCOCC1)N1c2ccccc2Sc2ccccc21	DRD3 antagonist -53.1
CCc1cc2c(=O)[nH]c(N3CCCC3)nc2s1	none
COc1cc2c(cc1OC)C(COc1ccccc1OC)N(C(C)=O)CC2 (centres undefined)	D1 antagonist -48.5
Cn1c(=O)c2c(nc(N3CCNCC3)n2Cc2cccc3ccccc23)n(C)c1=O	DRD3 antagonist -69
OC(c1cc(C(F)(F)F)nc2c(C(F)(F)F)cccc12)C1CCCCN1 (centres undefined)	D1 ag 160, D1 potentiator 34
COc1ccc(OCC(=O)OCC(=O)N2C(C)CCCC2C)cc1 (centres undefined)	D1 antagonist -36 (no result: D1 potentiator)
Nc1nc(-c2ccccc2)c(N=Nc2ccccc2Cl)s1	DRD3 antagonist -59.4
CCCNc1ncnc2c1cnn2-c1ccc(OC)cc1	none (no result: DRD3 antagonist, D3 ag)
CCC(=O)N1CCC2(CC1)Oc1ccc(F)cc1C(=O)C21CC(c2cccnc2)=NO1 (centres undefined)	none
COc1ccc(N2CC(NC(=O)c3ccc(OC(C)C)cc3)CC2=O)cc1 (centres undefined)	none (no result: DRD3 antagonist, D1 antagonist)
Cc1cc(C)n(-c2nc(C)c(C)c(=O)n2CC(=O)Nc2ccc([N+](=O)[O-])cc2)n1	none (no result: DRD3 antagonist, D1 antagonist)
COc1ccc(S(=O)(=O)NCCSc2ccc(C)cc2)cc1OC	none
CCOC(=O)c1c(C)[nH]c(C(=O)COC(=O)c2[nH]c(C)c(C(C)=O)c2C)c1C	D3 ag 37
COc1ccc(C2C(C(=O)c3ccc(C)o3)=C(O)C(=O)N2c2cc(C)on2)cc1OC (centres undefined)	none
O=C(NCCc1csc(-c2ccc(F)cc2)n1)C(=O)Nc1ccc(Cl)cc1	none (no result: DRD3 antagonist)
Cc1cccc(OCC(=O)Nc2cccc3cccnc23)c1C	D1 antagonist -44.7 (no result: DRD3 antagonist)
COc1cc(NC(=O)C/C(C)=N/NC(=O)c2cccc(O)c2)c(OC)cc1Cl	DRD3 antagonist -51
CCN(CC)c1nn2c(=O)c(C(=O)NCc3ccc(F)cc3)cnc2s1	none (no result: DRD3 antagonist)
O=C(Cn1ncc2c3ccccc3n(Cc3cccc(Cl)c3)c2c1=O)NC1CCCCCC1	none (no result: DRD3 antagonist)
COc1cc(Cl)ccc1OCc1cc(C(=O)N2C[C@]3(C)C[C@H]2CC(C)(C)C3)no1	D1 ag 37.6
COc1ccc2cc(C#N)c(SCC(=O)N3CCCC3)nc2c1	none
CC(NC(=O)COC(=O)c1cc(NS(=O)(=O)c2ccc(Cl)c([N+](=O)[O-])c2)ccc1O)C1CC2CCC1C2 (centres undefined)	DRD3 antagonist -61, D1 antagonist -31
Cn1cccc1-c1cc(C(=O)N/N=C/c2ccccc2Cl)[nH]n1	DRD3 antagonist -78.3
CCn1cc(C(=O)NC2CCCc3c2cnn3-c2cccc(C)c2C)cn1 (centres undefined)	D1 ag 40.4 (no result: DRD3 antagonist, D3 ag)
Cc1cc(C)c2oc(C(=O)Nc3nc4ccc(Cl)cc4s3)cc(=O)c2c1	none (no result: DRD3 antagonist)
NC(N)=Nc1cc2ccccc2c2ccccc12	D1 antagonist -69.9 (no result: DRD3 antagonist, D3 ag)
CCCCNC(=O)Oc1cccc(N2CCCC2=O)c1	DRD3 antagonist -68.6
CCc1ccccc1OCCCCN1CCCCC1	DRD3 antagonist -87, D1 antagonist -56
CCCc1ccc(OCC(=O)Nc2sc3c(c2C(=O)OCC)CCC(C(C)(C)C)C3)cc1 (centres undefined)	none (no result: DRD3 antagonist)
O=C1CC(c2nnc(Cc3ccccc3Cl)o2)CN1c1ccccc1 (centres undefined)	none (no result: DRD3 antagonist)
CC(C)(C)c1ccc(Cn2nnc3c(=O)[nH]c(C4CCN(C(=O)c5ccco5)CC4)nc32)cc1	D3 ag 32
Cc1cccc(NC(=O)c2ccccc2SCc2ccc(F)cc2)n1	D1 antagonist -34.1
Cc1oc(C(C)(C)C)cc1C(=O)NC1CCN(Cc2ccccc2)CC1	DRD3 antagonist -79.7
Cc1ccc(NC(=O)Cn2c(=O)ccc3cc(S(=O)(=O)N4CCCC4)ccc32)cc1N(C)C	none (no result: DRD3 antagonist)
Clc1ccc(CN2CC[C@H]3C=CCc4cccc(c43)C2)cc1	DRD3 antagonist -84.3 (no result: D1 antagonist)
Cc1cc(C)cc(C(=O)N(NC(=O)Nc2ccc(Cl)cc2)C(C)(C)C)c1	D1 antagonist -30
CCCOc1ccc(C(=O)Nc2ccc(S(=O)(=O)N3CCN(C)CC3)cc2)cc1	D1 antagonist -72
CCOc1ccc(-n2c(=O)c3c4c(sc3n(CC(=O)NC(C)CC)c2=O)CCC4)cc1 (centres undefined)	none (no result: DRD3 antagonist)
Cc1nc(COc2ccc(C(=O)NCc3ccccc3CN3CCCCC3)cc2)cs1	D1 ag 34, D1 antagonist -64
CN(C(=O)CSc1nc2ccc(NC(=O)c3cccc(F)c3)cc2s1)c1ccccc1	none (no result: DRD3 antagonist)
CC(C)(CN1CCN(Cc2ccccc2)CC1)NS(=O)(=O)c1ccccc1	DRD3 antagonist -51.9
COc1ccc2oc(C(=O)OCC(=O)N3CCCC3=O)c(C)c2c1	none
CCCCCCN1C=CC(=C/C=C(\C#N)C(=O)OCC)C=C1	D1 ag 178
O=C(COc1ccc2ccccc2c1)NNC(=O)Cc1ccccc1	none
COc1ccc(Cl)cc1NC(=O)CSc1ccc2nnc(CCNS(=O)(=O)c3ccccc3)n2n1	none (no result: DRD3 antagonist)
O=C(O)CC/C=C\CC[C@@H]1[C@@H](N2CCCCC2)[C@@H](O)C[C@@H]1OCc1ccc(-c2ccccc2)cc1	none (no result: DRD3 antagonist, D1 ag, D1 potentiator, D1 antagonist)
CC1(C)CC(=O)c2cc(C(=O)Nc3ccc(Cl)cc3)c(=O)[nH]c2C1	none (no result: DRD3 antagonist)
COc1ccccc1N1CCN(CCCNC(=O)c2nnc(Cc3ccc(F)cc3Cl)o2)CC1	D1 antagonist -39 (no result: DRD3 antagonist)
CCc1ccc(C(=O)c2cn(CC(=O)NCCc3ccc(OC)c(OC)c3)c3nc(C)ccc3c2=O)cc1	none (no result: DRD3 antagonist)
COc1ccc(OC)c(-n2c(SCC(=O)Nc3cc(C)on3)nnc2-c2c[nH]c3ccccc23)c1	DRD3 antagonist -51 (no result: D1 potentiator)
Cc1ccc(CNc2ccc(O)cc2)cc1	DRD3 antagonist -53
CCNC(=O)c1cnc2sc(N3CCC(C)CC3)nn2c1=O	none (no result: DRD3 antagonist)
COC(=O)c1sccc1S(=O)(=O)N(CC(=O)NCc1ccc(C)cc1)c1ccccc1	none (no result: DRD3 antagonist)
OC(c1cc(-c2cccc(Cl)c2)nc2ccccc12)C1CCCCN1 (centres undefined)	none (no result: D1 ag, D1 potentiator, D1 antagonist)
CC(=O)c1cccc(Nc2nn(-c3ccc(OC(F)(F)F)cc3)nc2C(C)=O)c1	none (no result: DRD3 antagonist)
CCN1CCN(C(=S)Nc2ccc(Cl)c(Cl)c2)CC1	DRD3 antagonist -50
CC(C)C[C@H](NC(=O)[C@H](Cc1ccccc1)n1c(=O)[nH]c2ccccc2c1=O)C(=O)N1CCC(C(=O)O)CC1	none
CC(=O)c1c(C)[nH]c(C(=O)Nc2cccc(C(F)(F)F)c2)c1C	D1 antagonist -33
Cc1c(C)n(Cc2ccc(F)cc2)c2ccc(C(=O)NCc3ccco3)cc12	D1 antagonist -75 (no result: DRD3 antagonist)
Cc1cc(C)nc(SCC(=O)Nc2nc(-c3ccccc3)c(-c3ccccc3)o2)n1	D3 ag 32.6
COc1cccc(-c2nnc(SCC(=O)NC3CCS(=O)(=O)C3)n2C)c1 (centres undefined)	D1 antagonist -35
